The values below come from PubChem BioAssay AID588727 (Southern Research Specialized Biocontainment Screening …, 2011).

This assay in a line: inhibitors of VEEV TC-83 cytopathic effect, confirmation, Vero cells (AID 588727). Particulars: VEEV TC-83 cytopathic effect inhibition, at 20 µM. (In general: Damage to the host cells serves as the signal in cytopathic effect assays.)
Setting [1] is: stronger effect = higher value unless noted.
Setting [2] is: measured here: 10K pilot screen inhibition, stronger effect = higher value.

By inhibition is commonly meant how much of the control response was suppressed.

SMILES strings stand for the structures. Among all 350,000 compounds or so, about 450 (0.13%) were called active. The rule behind the calls is not given here. The list is a sample of the results. Entries with a potency or affinity are not part of this list. Where a SMILES comes first, the peptide text is derived from it. The star is where a group is joined. CH2Cl = ClC*

On to `CC(=O)c1cccc(-n2c(CCC(=O)O)ccc2-c2cccs2)c1`, for which, under setting [1], the inhibition result was “inactive”. For `COc1ccc(-c2nnc(SCC(=O)c3cccs3)n2-c2ccc(Cl)cc2)cc1`, the inhibition under setting [1] is 8.15% (inactive).

As for `O=C(N/N=C/c1cccnc1)C12CC3CC(CC(C3)C1)C2`, the inhibition under setting [1] is 2.16% (inactive). Same read-out and setting: next, `Cc1[nH]c2ccc(F)cc2c1CCN(Cc1cccnc1)C(=S)Nc1cccc(F)c1`: 2.61% (inactive). Turning to `O=C(O)/C(=C\c1ccc(-c2ccc(F)cc2)o1)c1ccccc1`, the inhibition under setting [1] was 1.57% (inactive). For the compound `CN(C)CC1CC/C(=C\c2ccc(O)cc2)C1=O` (centres undefined), the inhibition result under setting [1] is “inactive”. In the case of `COc1cccc(/C=C2/CCC(CN(C)C)C2=O)c1` (centres undefined), the inhibition under setting [1] is 48.7% (inactive). As for `O=C(CSc1nc2c([nH]c3ccccc32)c(=O)n1-c1ccccc1F)NCC1CCCO1` (centres undefined), the inhibition under setting [1] is 9.1% (inactive). Regarding `CCCN(Cc1nnc(-c2cccs2)o1)C(=O)c1cccc(S(=O)(=O)N2CCOCC2)c1`, the inhibition under setting [1] is 3.36% (inactive). On the same count and under the same terms, next, `O=C(c1cc(S(=O)(=O)N2CCCCC2)ccc1F)N1CCCCC1`: 2.62% (inactive); `Cc1nn(-c2ccccn2)c(C)c1Oc1ccccc1O`: 0.59% (inactive). On the same count and under the same terms, next, `Cc1cc(C)nc(-n2nc(C)c(Oc3ccccc3O)c2C)n1`: 2.08% (inactive); `CCOc1ccc(-c2ccc(SCc3ccccn3)nn2)cc1`: 8.3% (inactive).

Consider `Cc1[nH]c(C)c(S(=O)(=O)N2CCN(c3cccc(Cl)c3)CC2)c1C(=O)N1CCCC1`, for which the inhibition under setting [1] was 1.13% (inactive).

For the compound `Cc1[nH]c(C)c(S(=O)(=O)N2CCN(c3cccc(C(F)(F)F)c3)CC2)c1C(=O)N1CCCC1`, the inhibition under setting [1] was 0.9% (inactive). Consider `S=C(NCCCN1CCOCC1)N1CCN(c2nc(-c3ccc(Cl)cc3)cs2)CC1`, for which the inhibition under setting [1] was 1.38% (inactive).

`N=C1C(c2nc(-c3ccc(F)cc3)cs2)=C(O)CN1CCCN1CCOCC1`: the inhibition (stronger effect = higher value) was 1.67% (inactive) and the inhibition under setting [2] came out at 0.31%. As for `CCc1cc(=O)oc2cc(C)cc(OC(C)C(=O)NCCN3CCOCC3)c12` (centres undefined), the inhibition under setting [1] was 2.06% (inactive). Take `CC(C)CCSc1nc2ccccc2[nH]1`: the inhibition under setting [1] is 0.68% (inactive). The same measure, in the same setting: the figure for `COc1ccc(OC)c(C(=O)COC(=O)COc2ccccc2F)c1` is 0.88% (inactive). Still for that read-out and setting: next, `Cc1ccc(OCCCCN2CCCCC2)c(Br)c1`: “inactive”; `Cc1ccc(OCCCCN2CCC(C)CC2)c(Br)c1`: 0.3% (inactive); `CN(Cc1ccccc1)C(=O)COC(=O)c1cc(Cl)nc(Cl)c1`: 2.37% (inactive). As to `Cc1ccc(NC(=O)c2cccc(S(=O)(=O)N3CCN(C)CC3)c2)cc1F`, under setting [1], the inhibition entry is “inactive”. Still for that read-out and setting: the figure for `COC(=O)c1c(NC(=O)c2ccccc2)sc2c1CC(C)(C)NC2(C)C` is 1.35% (inactive); for `CCOc1ccc(C(=O)Nc2sc3c(c2C(=O)OC)CC(C)(C)NC3(C)C)cc1` it is 10.2% (inactive). On the same count and under the same terms, next, `COc1ccc(NC(=O)C2CCN(S(=O)(=O)c3cccc4nonc34)CC2)cc1`: 1.18% (inactive); `O=C(O)c1ccccc1NN=Cc1ccccc1`: 0.89% (inactive).

Regarding `O=C(O)c1cccc(N/N=C/c2cc(Br)cc(Br)c2O)c1`, the inhibition under setting [1] is 0.48% (inactive). Still for that read-out and setting: next, `COc1ccc(CN2CCN(c3ccccc3F)CC2)cc1O`: 0.89% (inactive); `CCc1ccc(Nc2nc(N3CCOCC3)nc(N3CCOCC3)n2)cc1`: 0.26% (inactive); `Cn1cc(Br)c(C(=O)NNC(=O)c2ccc(Cl)cc2)n1`: 0.65% (inactive). The same measure, in the same setting: the figure for `CCCCC#Cc1cncc(C(=O)NN)c1` is 1.61% (inactive).

On to `CC1CCN(c2ccc(C(=O)O)cc2NS(=O)(=O)c2ccc(Br)cc2)CC1`, for which the inhibition result under setting [1] was “inactive”. Still for that read-out and setting: the figure for `CC(=O)Nc1cccc(Oc2ncnc3scc(-c4ccccc4)c23)c1` is 11% (inactive); for `CC(=O)Nc1cccc(Oc2ncnc3scc(-c4ccc(C)cc4)c23)c1` it is 7.98% (inactive). In the case of `CCOC(=O)N1CCN(C(=O)CCNS(=O)(=O)c2ccccc2)CC1`, the inhibition under setting [1] is 1.37% (inactive).

Take `CCOC(=O)c1[nH]c(COC(=O)c2ccccc2NC(=O)c2ccco2)c(C(=O)OCC)c1C`: the inhibition (stronger effect = higher value) is 1.08% (inactive) and the inhibition under setting [2] was found to be 3.34%. Consider `CCCCN(C(=O)CSc1nc(CCC)cc(=O)[nH]1)c1c(N)n(Cc2ccccc2)c(=O)[nH]c1=O`, for which the inhibition under setting [1] is 0.91% (inactive). For the compound `O=c1oc(C2(O)CCCCC2)cc2ccc(Br)cc12`, the inhibition runs as follows: (stronger effect = higher value) 0.16% (inactive); under setting [2], 1.56%. As to `O=c1oc(C2(O)CCCCC2)cc2ccccc12`, under setting [1], the inhibition is 0.11% (inactive). The same measure, in the same setting: next, `COc1ccc(OC)c(NC(=O)c2ccc3c(c2)OCO3)c1`: “inactive”; `CCCc1nc2c(s1)CCc1onc(-c3cccc([N+](=O)[O-])c3)c1-2`: 0.11% (inactive); `CN1CCN(c2ccc(NC(=O)c3ccc(-c4ccc(Br)cc4)o3)cc2)CC1`: 9.39% (inactive). Same read-out and setting: the figure for `CN1CCN(c2ccc(NC(=O)c3ccc(-c4ccc(Cl)cc4)o3)cc2)CC1` is 10.7% (inactive). Same read-out and setting: next, `O=C(CN(C(=O)c1csnn1)c1cccc(C(F)(F)F)c1)NCCc1ccccc1`: “inactive”; `O=[N+]([O-])c1cccc(C2=NC(c3ccccc3)CO2)c1` (centres undefined): 0.23% (inactive). As for `O=[N+]([O-])c1ccc(-[n+]2c(-c3ccccc3)cc(-c3ccccc3)cc2-c2ccccc2)cc1`, the inhibition under setting [1] was 2.23% (inactive). On the same count and under the same terms, the figure for `O=C1CCC(C(=O)N2CCN(c3ccc(F)cc3)CC2)CN1CC1CCCCC1` (centres undefined) is 0.83% (inactive); for `Cc1onc(-c2ccccc2)c1C(=O)NNC(=S)NC(=O)c1ccc(Br)cc1` it is 3.29% (inactive).

In the case of `Cc1onc(-c2ccccc2)c1C(=O)NC(=S)NNC(=O)c1ccc(O)cc1O`, the inhibition under setting [1] was 12.2% (inactive). On the same count and under the same terms, next, `Nc1nnnn1/N=C/C(Br)=C/c1ccccc1`: 12.1% (inactive); `BrC(=C\c1ccccc1)/C=N/n1cnnc1`: 5.75% (inactive). For the compound `Cc1ccc(-c2cc(C(F)F)n3ncc(C(=O)N4CCN(c5ccccn5)CC4)c3n2)cc1`, under setting [1], the inhibition was 8.27% (inactive).

As for `O=C(NCc1ccccc1)c1ncn[nH]1`, under setting [1], the inhibition entry is “inactive”. On to `O=C(Nc1ccccc1Cl)C1CCCN(S(=O)(=O)c2ccc(-n3cnnn3)cc2)C1` (centres undefined), for which the inhibition under setting [1] was 0.96% (inactive).

In the case of `Cc1ncc(CN2CCCC(C(=O)Nc3ccc(-c4ccco4)cc3)C2)n1C` (centres undefined), the inhibition under setting [1] was 5.05% (inactive). Still for that read-out and setting: the figure for `Cn1cc(CN2CCC(C(=O)Nc3cccc(-c4cccc(F)c4)c3)CC2)cn1` is 5.64% (inactive).

In the case of `COc1cccc(-c2ccc(NC(=O)C3CCCN(Cc4cnn(C(C)C)c4)C3)cc2)c1` (centres undefined), under setting [1], the inhibition is 21.3% (inactive). Regarding `COc1cccc(-c2ccc(NC(=O)C3CCCN(Cc4cnc(C)s4)C3)cc2)c1` (centres undefined), the inhibition under setting [1] is 2.02% (inactive).

Take `COc1cccc(-c2ccc(NC(=O)C3CCCN(Cc4cnn(C)c4C)C3)cc2)c1` (centres undefined): the inhibition under setting [1] is 23.7% (inactive).

As to `Cc1ncc(CN2CCCC(C(=O)Nc3ccc(-c4cccc(F)c4)cc3)C2)cn1` (centres undefined), under setting [1], the inhibition is 5.3% (inactive). Same read-out and setting: the figure for `COC(=O)C(O)(c1ccc(N(C)C(=O)c2ccc(Cl)c(Cl)c2)cc1)C(F)(F)F` (centres undefined) is 0.88% (inactive); for `CCOC(=O)c1c(S(=O)(=O)N2c3ccccc3CC2C)c(C)n(C)c1C` (centres undefined) it is “inactive”; for `Cc1c(NC(=O)c2ccc(Br)s2)c(=O)n(-c2ccccc2)n1C` it is 0.26% (inactive). In the case of `O=C(N[C@@H](Cc1ccccc1)C(=O)CCl)OCc1ccccc1`, the inhibition under setting [1] was 8.46% (inactive).

As for `CC(=O)NC(CC(C)C)C(=O)NC(Cc1ccccc1)C(=O)CCl` (stereo not drawn) (Ac-Leu-Phe-CH2Cl; configuration not given here), the inhibition under setting [1] was 6.56% (inactive).

For `Cc1nc(-c2ccc(Cl)cc2)sc1C1(C)CC(c2cccc(F)c2)=NO1` (centres undefined), the inhibition under setting [1] was 2.59% (inactive). Turning to `C[C@]12CCC(O)CC1CCC1C2CC[C@]2(C)C(c3cc(C(F)(F)F)n[nH]3)CCC12` (some centres undefined), the inhibition result under setting [1] is “inactive”.

Turning to `CN(C)CCNC(=O)c1ccccc1-c1cc2ccccc2c(=O)o1`, the inhibition under setting [1] is 0.53% (inactive). Same read-out and setting: next, `COc1ccc(C(=O)Nc2cc3c(cc2OC)CCCC3)cc1Br`: 1.28% (inactive); `COc1cc2c(cc1NC(=O)c1cccc(F)c1)CCCC2`: 0.61% (inactive); `CCOc1ccc(NC(=O)CN(C)C(=O)CCc2nc3ccccc3c(=O)[nH]2)cc1OCC`: “inactive”. Same read-out and setting: the figure for `CC1(C)Cc2cccc(OCC(=O)Nc3nccs3)c2O1` is 7.27% (inactive); for `CC1(C)Cc2cccc(OCC(=O)Nc3cccnc3)c2O1` it is 7.7% (inactive).

Consider `CCCC(=O)C1C(=O)CC(CC(C)SCC)CC1=O` (centres undefined), for which the inhibition under setting [1] is 0.43% (inactive). `O=C1/C(=C/c2cccnc2)Oc2cc(OS(=O)(=O)c3ccc(F)cc3)ccc21`: the inhibition under setting [1] was 0.87% (inactive).

Take `CC(=O)c1c(C)[nH]c(C(=O)NC2CCSc3ccccc32)c1C` (centres undefined): the inhibition under setting [1] was 4.81% (inactive).

With `CCc1c(C(=O)NC2CCCCC2)[nH]c(C)c1C(C)=O`, the inhibition entry under setting [1] was “inactive”. On the same count and under the same terms, the figure for `COc1ccc(N2C(=O)CC(N3CCN(c4ccc(Cl)cc4)CC3)C2=O)cc1` (centres undefined) is 0.34% (inactive); for `Cc1cc2occ(CC(=O)Nc3nnc(C4CC4)s3)c2cc1C` it is 0.7% (inactive); for `CCc1nnc(NC(=O)Cc2c[nH]c3ccccc23)s1` it is 0.4% (inactive). Turning to `CCC(CC)c1nnc(NC(=O)Cc2c[nH]c3ccccc23)s1`, the inhibition under setting [1] is 3.52% (inactive).

For the compound `O=C(Cc1coc2ccc3ccccc3c12)Nc1nccs1`, the inhibition under setting [1] was 2.66% (inactive).

Consider `CC(=O)c1cccc(N=Cc2c(O)c3ccccc3oc2=O)c1`, for which the inhibition under setting [1] was 8.95% (inactive). The same measure, in the same setting: next, `Cc1[nH]c2ccccc2c1C(C[N+](=O)[O-])c1ccco1` (centres undefined): 1.43% (inactive). The same measure, in the same setting: the entry for `COc1cc(S(=O)(=O)N2CCN(C)CC2)c(OC)cc1Cl` is “inactive”; for `COCCC(=O)NC12CC3CC(CC(C3)C1)C2` it is “inactive”; for `O=C(CNCCO)NC12CC3CC(CC(C3)C1)C2` it is 2.6% (inactive). Still for that read-out and setting: next, `Oc1ccc(N=Nc2n[nH]c(-c3ccc(Cl)cc3)n2)cc1`: 1.16% (inactive); `Oc1ccc(Cl)cc1N=Nc1ccccc1`: “inactive”. Consider `COc1ccccc1-c1n[nH]c(=S)o1`, for which, under setting [1], the inhibition is 0.85% (inactive). As to `CC(=O)Nc1ccc(S(=O)(=O)N2CCCc3ccccc32)cc1`, under setting [1], the inhibition result was “inactive”. Still for that read-out and setting: the entry for `COC(=O)Nc1ccc(S(=O)(=O)N2CCCc3ccccc32)cc1` is “inactive”. On the same count and under the same terms, next, `O=C(O)c1ccc(Sc2ccccn2)c([N+](=O)[O-])c1`: 0.39% (inactive); `N/C(CS(=O)(=O)c1ccccc1)=N\OC(=O)c1ccc(F)cc1`: 1.85% (inactive).
